# According to PubChem BioAssay AID1159580 (chemical genetic matrix, 2015):
# Among all 5,500 compounds or so, about 2,000 (36%) were called active. Not shown: some 18% with an inconclusive outcome. The list shows a part of the results. A number with no mark means an inactive call. Rule as the data show it: active = normalized growth mostly below about 0.91 (no sharp cut-off); inconclusive = no clear call, values can overlap the other calls; inactive = mostly above about 0.92.
# Assay: chemical genetic growth profiling, strain panel (AID 1159580);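 also: tested at 20 µM; growth read once vehicle control cultures reached saturation at 30 °C; 1 = growth at the plate median or of vehicle wells; lower values mean less growth of the strain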
# Settings: growth OD
structure (smiles),measurement,setting,value
O=S(=O)(O)CCS,normalized growth,"S. cerevisiae deletion strains, locus YKL009W, strain mrt4, active compounds read low",1.02
same,normalized growth,"S. cerevisiae deletion strains, locus YKL068W, active compounds read low",0.993
same,normalized growth,"S. cerevisiae deletion strains, locus YKL085W, strain MDH1 (second series), active compounds read low",0.99
same,normalized growth,"S. cerevisiae deletion strains, locus YKL085W, strain MDH1, active compounds read low",0.99
same,normalized growth,"S. cerevisiae deletion strains, locus YKL160W, strain elf1, active compounds read low",0.941
same,normalized growth,"S. cerevisiae deletion strains, locus YKL190W, strain CNB1, active compounds read low",1.01
same,normalized growth,"S. cerevisiae deletion strains, locus YKR001C, strain vps1, active compounds read low",1.02
same,normalized growth,"S. cerevisiae deletion strains, locus YKR026C, strain gcn3, active compounds read low",0.996
same,normalized growth,"S. cerevisiae deletion strains, locus YKR091W, strain srl3, active compounds read low",0.98
same,normalized growth,"S. cerevisiae deletion strains, locus YLL001W, strain dnm1, active compounds read low",1
same,normalized growth,"S. cerevisiae deletion strains, locus YLL026W, active compounds read low",1.01
same,normalized growth,"S. cerevisiae deletion strains, locus YLL041C, strain sdh2, active compounds read low",1
same,normalized growth,"S. cerevisiae deletion strains, locus YLR027C, strain aat2, active compounds read low",0.997
same,normalized growth,"S. cerevisiae deletion strains, locus YLR039C, strain RIC1, active compounds read low",1.03
same,normalized growth,"S. cerevisiae deletion strains, locus YLR058C, strain SHM2, active compounds read low",1.02
same,normalized growth,"S. cerevisiae deletion strains, locus YLR102C, strain apc9, active compounds read low",0.992
same,normalized growth,"S. cerevisiae deletion strains, locus YLR113W, strain HOG1, active compounds read low",0.956
same,normalized growth,"S. cerevisiae deletion strains, locus YLR221C, strain rsa3, active compounds read low",1.03
same,normalized growth,"S. cerevisiae deletion strains, locus YLR258W, strain gsy2, active compounds read low",1
same,normalized growth,"S. cerevisiae deletion strains, locus YLR262C, strain YPT6 (second series), active compounds read low",1.01
same,normalized growth,"S. cerevisiae deletion strains, locus YLR262C, strain YPT6, active compounds read low",1.05
same,normalized growth,"S. cerevisiae deletion strains, locus YLR268W, strain sec22, active compounds read low",0.993
same,normalized growth,"S. cerevisiae deletion strains, locus YLR320W, strain mms22, active compounds read low",0.979
same,normalized growth,"S. cerevisiae deletion strains, locus YLR330W, strain CHS5, active compounds read low",1.02
same,normalized growth,"S. cerevisiae deletion strains, locus YLR342W, strain FKS1 (second series), active compounds read low",0.989
same,normalized growth,"S. cerevisiae deletion strains, locus YLR342W, strain FKS1, active compounds read low",0.965
same,normalized growth,"S. cerevisiae deletion strains, locus YLR357W, strain rsc2, active compounds read low",0.912
same,normalized growth,"S. cerevisiae deletion strains, locus YLR370C, strain arc18, active compounds read low",0.98
same,normalized growth,"S. cerevisiae deletion strains, locus YLR371W, strain rom2, active compounds read low",0.996
same,normalized growth,"S. cerevisiae deletion strains, locus YLR384C, strain iki3, active compounds read low",0.97
same,normalized growth,"S. cerevisiae deletion strains, locus YLR418C, strain cdc73, active compounds read low",0.976
same,normalized growth,"S. cerevisiae deletion strains, locus YML016C, strain PPZ1, active compounds read low",1.01
same,normalized growth,"S. cerevisiae deletion strains, locus YML032C, strain rad52, active compounds read low",0.992
same,normalized growth,"S. cerevisiae deletion strains, locus YML120C, strain ndi1, active compounds read low",0.993
same,normalized growth,"S. cerevisiae deletion strains, locus YML124C, strain tub3, active compounds read low",0.994
same,normalized growth,"S. cerevisiae deletion strains, locus YMR058W, strain fet3, active compounds read low",1.01
same,normalized growth,"S. cerevisiae deletion strains, locus YMR078C, strain ctf18, active compounds read low",0.991
same,normalized growth,"S. cerevisiae deletion strains, locus YMR125W, strain sto1, active compounds read low",0.961
same,normalized growth,"S. cerevisiae deletion strains, locus YMR129W, active compounds read low",0.988
same,normalized growth,"S. cerevisiae deletion strains, locus YMR205C, strain PFK2, active compounds read low",1.01
same,normalized growth,"S. cerevisiae deletion strains, locus YMR223W, strain ubp8, active compounds read low",0.987
same,normalized growth,"S. cerevisiae deletion strains, locus YMR231W, strain pep5, active compounds read low",0.978
same,normalized growth,"S. cerevisiae deletion strains, locus YMR307W, strain GAS1, active compounds read low",1
same,normalized growth,"S. cerevisiae deletion strains, locus YNL067W, strain RPL9B, active compounds read low",1.03
same,normalized growth,"S. cerevisiae deletion strains, locus YNL071W, strain lat1, active compounds read low",0.996
same,normalized growth,"S. cerevisiae deletion strains, locus YNL153C, strain GIM3, active compounds read low",1.04
same,normalized growth,"S. cerevisiae deletion strains, locus YNL183C, strain NPR1, active compounds read low",0.933
same,normalized growth,"S. cerevisiae deletion strains, locus YNL209W, strain ssb2, active compounds read low",0.981
same,normalized growth,"S. cerevisiae deletion strains, locus YNL233W, strain BNI4, active compounds read low",1.02
same,normalized growth,"S. cerevisiae deletion strains, locus YNL248C, strain rpa49, active compounds read low",0.947
same,normalized growth,"S. cerevisiae deletion strains, locus YNL250W, strain rad50, active compounds read low",0.987
same,normalized growth,"S. cerevisiae deletion strains, locus YNL271C, strain bni1, active compounds read low",0.981
same,normalized growth,"S. cerevisiae deletion strains, locus YNL298W, strain CLA4, active compounds read low",0.982
same,normalized growth,"S. cerevisiae deletion strains, locus YNL307C, strain MCK1, active compounds read low",0.984
same,normalized growth,"S. cerevisiae deletion strains, locus YNL322C, strain KRE1 (second series), active compounds read low",0.967
same,normalized growth,"S. cerevisiae deletion strains, locus YNL322C, strain KRE1, active compounds read low",1.01
same,normalized growth,"S. cerevisiae deletion strains, locus YNR049C, strain mso1, active compounds read low",0.964
same,normalized growth,"S. cerevisiae deletion strains, locus YNR052C, strain pop2, active compounds read low",0.995
same,normalized growth,"S. cerevisiae deletion strains, locus YOL006C, strain TOP1, active compounds read low",1.07
same,normalized growth,"S. cerevisiae deletion strains, locus YOL012C, strain htz1",1.22
same,normalized growth,"S. cerevisiae deletion strains, locus YOL147C, strain pex11, active compounds read low",0.989
same,normalized growth,"S. cerevisiae deletion strains, locus YOR001W, strain rrp6, active compounds read low",0.996
same,normalized growth,"S. cerevisiae deletion strains, locus YOR061W, strain CKA2, active compounds read low",1.02
same,normalized growth,"S. cerevisiae deletion strains, locus YOR069W, strain VPS5, active compounds read low",1.01
same,normalized growth,"S. cerevisiae deletion strains, locus YOR070C, strain gyp1, active compounds read low",0.988
same,normalized growth,"S. cerevisiae deletion strains, locus YOR080W, strain dia2, active compounds read low",0.964
same,normalized growth,"S. cerevisiae deletion strains, locus YOR083W, strain WHI5, active compounds read low",0.888 (active)
same,normalized growth,"S. cerevisiae deletion strains, locus YOR106W, strain vam3, active compounds read low",0.982
same,normalized growth,"S. cerevisiae deletion strains, locus YOR136W, strain idh2, active compounds read low",0.994
same,normalized growth,"S. cerevisiae deletion strains, locus YOR144C, strain elg1, active compounds read low",0.993
same,normalized growth,"S. cerevisiae deletion strains, locus YOR184W, strain ser1, active compounds read low",0.983
same,normalized growth,"S. cerevisiae deletion strains, locus YOR231W, strain MKK1, active compounds read low",0.974
same,normalized growth,"S. cerevisiae deletion strains, locus YOR265W, strain rbl2, active compounds read low",0.999
same,normalized growth,"S. cerevisiae deletion strains, locus YOR270C, strain vph1, active compounds read low",0.939
same,normalized growth,"S. cerevisiae deletion strains, locus YOR290C, strain snf2, active compounds read low",0.974
same,normalized growth,"S. cerevisiae deletion strains, locus YOR316C, strain cot1, active compounds read low",0.988
same,normalized growth,"S. cerevisiae deletion strains, locus YPL051W, strain arl3, active compounds read low",0.991
same,normalized growth,"S. cerevisiae deletion strains, locus YPL055C, strain LGE1, active compounds read low",1.07
same,normalized growth,"S. cerevisiae deletion strains, locus YPL078C, strain atp4, active compounds read low",0.969
same,normalized growth,"S. cerevisiae deletion strains, locus YPL106C, strain sse1, active compounds read low",0.96
same,normalized growth,"S. cerevisiae deletion strains, locus YPL240C, strain hsp82, active compounds read low",0.994
same,normalized growth,"S. cerevisiae deletion strains, locus YPL241C, strain CIN2, active compounds read low",1.01
same,normalized growth,"S. cerevisiae deletion strains, locus YPL256C, strain CLN2, active compounds read low",0.997
same,normalized growth,"S. cerevisiae deletion strains, locus YPR119W, strain clb2, active compounds read low",0.99
same,normalized growth,"S. cerevisiae deletion strains, locus YPR141C, strain kar3, active compounds read low",0.987
same,normalized growth,"S. cerevisiae deletion strains, locus YPR163C, strain tif3, active compounds read low",0.99
same,normalized growth,"S. cerevisiae deletion strains, locus YPR167C, strain met16, active compounds read low",0.98
same,normalized growth,"S. cerevisiae deletion strains, strain wtn01, active compounds read low",0.981
same,normalized growth,"S. cerevisiae strains, strain wild type, active compounds read low",1.01
